# Bioassay records deposited in PubChem by National Center for Advancing Translational Sciences (NCATS).
# Pol kappa inh = blocks human DNA polymerase kappa activity. Q9UBT6. purified Pol kappa, fluorescent DNA synthesis assay, 10 min. Potency, µM (highest dose often 107 µM), inactives show at the highest dose activity, negative = inhibition, usual class: inhibitors. 400,000 tested, 0.53% active. AID 588579; also: % is scaled to controls: 0 for no effect and ±100 for the full control effect
#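 Readout: fluorescence, taken kinetically at 0 and 10 min. Conditions: 10 nM Pol kappa, 15 min RT compound preincubation, 50 nM substrate final. Controls: enzyme-free buffer wells.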
# Tb PGK inh = blocks T. brucei phosphoglycerate kinase; P07378; PGK/GAPDH coupled, Kinase-Glo luminescence, 60 min; Potency, µM (doses to about 57.5 µM), without a hit: top-dose activity change, negative = inhibition, actives largely listed as inhibitors; 380,000 tested, 0.043% active; also: % is scaled to controls: 0 for no effect and ±100 for the full control effect; nearly all actives have a fitted effect of over 60% in size
# Target sequence (P07378 whole entry, looked up): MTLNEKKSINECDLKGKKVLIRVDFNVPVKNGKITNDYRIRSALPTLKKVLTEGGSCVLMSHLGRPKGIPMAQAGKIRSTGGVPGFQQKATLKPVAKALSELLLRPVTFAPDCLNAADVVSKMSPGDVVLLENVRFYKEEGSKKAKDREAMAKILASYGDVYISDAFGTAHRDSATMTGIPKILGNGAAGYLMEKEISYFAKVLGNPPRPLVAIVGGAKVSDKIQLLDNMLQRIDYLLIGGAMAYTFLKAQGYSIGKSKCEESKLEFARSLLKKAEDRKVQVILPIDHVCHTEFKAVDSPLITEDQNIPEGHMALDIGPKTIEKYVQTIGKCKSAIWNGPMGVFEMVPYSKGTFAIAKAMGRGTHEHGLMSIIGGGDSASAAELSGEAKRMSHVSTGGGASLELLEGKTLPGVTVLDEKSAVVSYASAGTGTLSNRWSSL
#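 Recombinant glycosomal PGK reaction used 1,3-bisphosphoglycerate generated in-well by GAPDH (100nM final) in 100mM TEA pH 7.6, 5mM MgCl2, 0.01% Tween-20. After 60 minutes at room temperature, ATP was read by Kinase-Glo Plus luminescence end-point.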
# POLB inh = inhibitors of human DNA polymerase beta. Pol beta primer extension/strand displacement, fluorescence kinetic. 340,000 tested, 1.3% active. Potency, µM (doses to about 114 µM), for the others: top-dose activity change, negative = inhibition, usual class: inhibitors; also: % is scaled to controls: 0 for no effect and ±100 for the full control effect
#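 Human Pol beta at 10 nM; strand-displacement substrate 50 nM final. Compound exposure 15 min at room temperature before start, reaction 10 min at room temperature.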
# Pol eta inh = blocks human DNA polymerase eta activity; Q9Y253; recombinant Pol eta, fluorescent DNA replication assay; Potency, µM (titrated, usually from 114 µM), without a hit: at the highest dose activity change, negative = inhibition, usual class: inhibitors; 390,000 tested, 1.2% active; also: % is scaled to controls: 0 for no effect and ±100 for the full control effect
#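 Pol eta (10 nM) was preincubated with compounds for 15 min at room temperature, after which fluorescent replication substrate (50 nM final) was added to start the reaction. Fluorescence was read kinetically at 0 and 10 min.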
# POLI inh = blocks human DNA polymerase iota activity; Q9UNA4; Pol iota fluorescent replication assay, 10 min; Potency, µM (titrated, usually from 115 µM), without a hit: at the highest dose activity, negative = inhibition, most hits filed as inhibitors; 390,000 tested, 1% active; AID 588590
#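 Pol iota at 10 nM preincubated 15 min with compounds at room temperature; reaction started with fluorescent substrate, 50 nM final. Fluorescence read kinetically at 0 and 10 min; buffer-only wells as negative control.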
# FEN1 inh = inhibitors of human flap endonuclease 1; P39748; Recombinant FEN1 flap cleavage, fluorescence, 15 min; Potency, µM (series often up to 114 µM), inactives show at the top dose activity change, negative = inhibition, usual class: inhibitors; 390,000 tested, 0.35% active; AID 588795; also: % is scaled to controls: 0 for no effect and ±100 for the full control effect; nearly all actives have a fitted effect of over 65% in size
#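 Quantitative HTS format: each compound was titrated, incubated with 10 nM nuclease for 15 min at room temperature, then challenged with flap substrate at 50 nM final. Signal change over 15 min gave concentration–effect curves.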
# The depositor's hits bear a star; i = inactive; ? = inconclusive; nt = no result given; ! = a repeat was not active; [ ] = remark or other dose. An excerpt weighted towards active compounds, which were near 2.4% of everything screened. Calls follow the shape of the dose curve; as a rule, active = well fitted curve in the direction sought with a large enough effect; inconclusive = small, poorly fitted or top-dose-only effect, or another doubt; inactive = no such curve, though single readings can be large; an effect the other way counts as inactive or inconclusive. Potency is read from the fitted curve at half-maximal effect.
SMILES,Pol kappa inh,Tb PGK inh,POLB inh,Pol eta inh,POLI inh,FEN1 inh
C[C@]12CC[C@@H]3c4ccc(OC(=O)N(CCCl)CCCl)cc4CC[C@H]3[C@@H]1CC[C@@H]2O,8.9µM*,nt,nt,nt,nt,nt
[Cl][In]([Cl])[Cl],3%[60.1 µM],nt,nt,nt,18µM*,?
O=C(O)c1cn(Cc2ccccc2)nc1-c1ccccc1,5%,-1%,0%,-14%,24%,-20%
Cn1cc(/C=C2\C(=O)NC(=O)N(c3ccccc3)C2=O)c2ccccc21,-19%,0%,-7%,25µM*,?,-2%
N[C@@H](Cc1cc(Br)c(O)c(Br)c1)C(=O)O,nt,nt,22µM*,nt,nt,nt
CN(C)[C@@H]1C(=O)C(C(N)=O)=C(O)[C@]2(O)C(=O)C3=C(O)c4c(O)ccc(Cl)c4[C@](C)(O)[C@H]3C[C@@H]12,-7%[12 µM],nt,nt,nt,nt,nt
O=[N+]([O-])c1cc(O)c(O)c([N+](=O)[O-])c1,16µM*!,-20%,5%[57.1 µM],?,?,-5%
CN1/C(=C\C=C\C2=[N+](C)c3ccc4ccccc4c3C2(C)C)C(C)(C)c2ccccc21,nt,nt,79µM*,nt,nt,nt
NC(=O)CF,19%[60.1 µM],nt,nt,nt,nt,nt
Cc1ccc(NC(=O)Cn2c(=O)oc3cc(S(=O)(=O)N4CCCCCC4)ccc32)cc1Cl,-15%[60.1 µM],5%,?,6%,-14%,15%
C[C@]12[C@H](O)CC3C(CC[C@@H]4C[C@@H](O)CC[C@]34C)[C@@]1(O)CC[C@@H]2C1=CC(=O)OC1 (stereo not given in full),-14%[19.4 µM],nt,nt,nt,nt,nt
Oc1c(Cl)cc(Cl)cc1CN1CCN(Cc2ccccc2)CC1,-13%,i,11%,-5%,32µM*,-2%
Cc1ccc(CCNC(=O)Cn2nc(C)c3c(C)n(-c4ccc(C)cc4)nc3c2=O)cc1,-2%,11%,79µM*,?,-7%,8%
Cc1ccc(N2C(=O)NC(=O)/C(=C\C=C\c3ccco3)C2=O)cc1,-100%,-2%,?,50µM*,18µM*,?
COC(=O)/C(C)=C\CC12OC(C)(C)C3CC(C=C4C(=O)c5c(OC)c6c(c(CC=C(C)C)c5OC431)OC(C)(CCC=C(C)C)C=C6)C2=O (stereo not given),-24%[60.1 µM],nt,nt,nt,nt,nt
CC12CCC3C4CCC(=O)C(O)=C4CCC3C1CCC2OC(=O)CCC1CCCC1 (stereo not given),-1%[19.4 µM],nt,nt,nt,nt,nt
COc1cc(/C=C2\C(=O)NC(=O)N(c3ccccc3)C2=O)c([N+](=O)[O-])cc1OC,-7%,-2%,13%,-23%,136%,0%
CNc1cc(Cl)c2nonc2c1[N+](=O)[O-],-25%,1%,89µM*,-13%,10µM*,13µM*
CCOC(=O)c1cc(-c2ccccc2)n(CCCC(=O)Nc2ccc(C)c(C)c2)c1C,-4%[60.1 µM],-9%,?,-1%,?,?
N#C/C(=C\c1ccc(O)c(O)c1)C(=O)NCCCNC(=O)/C(C#N)=C/c1ccc(O)c(O)c1,0.3µM*,nt,0.13µM*,0.11µM*,0.11µM*,nt
Cc1ccc(N2C(=O)/C(=C/c3ccc(CN(CCC#N)S(C)(=O)=O)o3)C(=O)NC2=S)cc1C,nt,nt,20µM*,nt,nt,nt
O=C1NC(=O)N(CCc2ccc(F)cc2)C(=O)/C1=C\C=C\c1ccccc1,-11%,-4%,-1%,-11%,3.2µM*,0%
COC(=O)[C@]1(C)CC[C@@]2(C)CC[C@@]3(C)C4=CC=C5C(=CC(=O)C(O)=C5C)[C@@]4(C)CC[C@@]3(C)C2C1 (stereo not given in full),5%[60.1 µM],nt,nt,nt,nt,nt
CN1CCc2cc(O)cc3c2C1Cc1ccc(O)c(O)c1-3 (stereo not given),4%[19.4 µM],nt,-2%[57.1 µM],-13%[57.1 µM],16µM*,nt
CC[C@H](C)[C@H](NC(=O)[C@H](CO)NC(=O)[C@H](CC(N)=O)NC(=O)[C@H](CC(C)C)NC(=O)[C@H](Cc1ccc(O)cc1)NC(=O)[C@H](CCCCN)NC(=O)[C@H](CCCCN)NC(=O)[C@@H](NC(=O)[C@H](C)NC(=O)[C@H](CCSC)NC(=O)[C@H](CCC(N)=O)NC(=O)[C@H](CCCCN)NC(=O)[C@H](CCCNC(=N)N)NC(=O)[C@H](CC(C)C)NC(=O)[C@H](CCCNC(=N)N)NC(=O)[C@@H](NC(=O)[C@H](Cc1ccc(O)cc1)NC(=O)[C@H](CC(N)=O)NC(=O)[C@H](CC(=O)O)NC(=O)[C@@H](NC(=O)[C@H](Cc1ccccc1)NC(=O)[C@@H](NC(=O)[C@H](C)NC(=O)[C@H](CC(=O)O)NC(=O)[C@H](CO)NC(=O)[C@@H](N)Cc1cnc[nH]1)C(C)C)[C@@H](C)O)[C@@H](C)O)C(C)C)C(=O)N[C@@H](CC(C)C)C(=O)N[C@@H](CC(N)=O)C(N)=O,18%[60.1 µM],nt,nt,nt,nt,nt
SMILES,Pol kappa inh,Tb PGK inh,POLB inh,Pol eta inh,POLI inh,FEN1 inh
COC(=O)/C=C/C(=O)N[C@@H]1CC[C@@]2(O)[C@H]3Cc4ccc(O)c5c4[C@@]2(CCN3CC2CC2)[C@H]1O5,5%[19.4 µM],nt,nt,nt,nt,nt
O=C1NC(=O)N(Cc2ccc(F)cc2)C(=O)/C1=C/c1cccs1,-13%,3%,89µM*,?,?,-16%
Cc1c(OC(=O)N(C)C)ccc2c1O/C(=C\c1ccco1)C2=O,-2%,-9%,50µM*,-20%,12%,-6%
CC(=O)Oc1c2c(c(CC=C(C)C)c3c1C(=O)C1=CC4CC5C(C)(C)OC(C/C=C(\C)C(=O)O)(C4=O)[C@]15O3)OC(C)(CCC=C(C)C)C=C2 (stereo not given in full),25µM*,nt,nt,nt,nt,nt
CCOC(=O)CCCc1cc[c]([Sb](=[O])([OH])[OH])cc1,0.71µM*,nt,nt,nt,1µM*,3.5µM*
CCCN1CCC[C@@H]2Cc3cn[nH]c3C[C@H]21,-4%[60.1 µM],nt,nt,nt,nt,nt
COc1ccc(OC)c(N2C(=O)/C(=C/c3ccco3)C(=O)NC2=S)c1,3.5µM*,3.5µM*,?,0.71µM*,?,8.9µM*
CCOC(=O)C1CCN(/C=C2/C(=O)NC(=O)N(Cc3ccco3)C2=O)CC1,35µM*,?,22µM*,7.1µM*,18µM*,-35%
[Cl-].[Cl-].[Hg+2],-29%[60.1 µM],nt,nt,nt,nt,nt
N#CC1=C(N)Oc2n[nH]c(-c3cccs3)c2C1c1ccco1 (stereo not given),-16%,-10%,-2%,?,13µM*,-5%
O=C(CO)[C@@H](O)C(O)[C@@H](O)CO (stereo not given in full),14%[60.1 µM],nt,nt,nt,nt,nt
Cc1cc(C)cc(C(=O)OC2C[C@H]3CC[C@@H](C2)N3C)c1 (stereo not given in full),-7%[19.4 µM],nt,nt,nt,nt,nt
CN1CCN(c2ccc([N+](=O)[O-])c3no[n+]([O-])c23)CC1,-15%,-17%,-24%,89µM*,18µM*,?
CC(=O)CC(c1ccccc1)c1c(O)c2cccc(O)c2oc1=O (stereo not given),i,nt,nt,nt,nt,nt
Cc1cc(C)cc(N2C(=O)NC(=O)/C(=C/c3cccn3-c3ccc(Cl)cc3)C2=O)c1,-5%,-6%,12%,79µM*,?,0%
Cn1ncc2c(NCc3ccco3)ncnc21,11%,nt,nt,nt,?,0%
